# Assay results from PubChem BioAssay.
# Activity calls are given as the source filed them. No rule for the calls is given here.
# Test system: Aerobactin synthetase IucA (Klebsiella pneumoniae hvKP1)
# Experiment: Biochemical IucA enzyme inhibition primary screen of the Spectrum library (AID 1346200);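 also: 100% = wells without compound and 0% = wells lacking enzyme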
# Conditions: malachite green pyrophosphate, A620, at 8 µM, stronger effect = lower value
row,Compound,activity remaining
1,O=C(O)c1cn(-c2ccc(F)cc2)c2cc(N3CCNCC3)c(F)cc2c1=O,118% (inactive)
2,CN(C)CCc1c[nH]c2ccc(C[C@H]3COC(=O)N3)cc12,112% (inactive)
3,C[C@]12CC[C@H](O)CC1=CCC1C2CC[C@]2(C)C(=O)CCC12 (stereo not given in full),103% (inactive)
4,Cc1ncc([N+](=O)[O-])n1CCO,75.6% (inactive)
5,O=C(/C=C/c1ccccc1)c1ccc(O)cc1,95.4% (inactive)
6,CC1CCC2(OC1)OC1CC3C4CC[C@H]5C[C@@H](O)CC[C@]5(C)C4CC(=O)[C@]3(C)C1C2C (stereo not given in full),94.1% (inactive)
7,Nc1ncnc2c1ncn2[C@@H]1O[C@H](CO)[C@@H](O)[C@@H]1O,107% (inactive)
8,Oc1ccc(Cl)c2cccnc12,121% (inactive)
9,CC(O)(P(=O)(O)O)P(=O)(O)O,119% (inactive)
10,COc1ccc2c(c1)OC/C(=C/c1ccc(OC)c(OC)c1)C2=O,123% (inactive)
11,COc1c(-c2coc3cc4c(cc3c2=O)CC(OC(C)=O)C(C)(C)O4)ccc2c1C=CC(C)(C)O2 (stereo not given),103% (inactive)
12,CC(C)NCC(O)COc1cccc2ccccc12 (stereo not given),105% (inactive)
13,N[C@@H](CCC(=O)N[C@@H](CS)C(=O)NCC(=O)O)C(=O)O,101% (inactive)
14,Cn1c(=O)[nH]c2nc[nH]c2c1=O,79.5% (inactive)
15,CC(C)NCC(O)c1ccc2ccccc2c1 (stereo not given),102% (inactive)
16,CO[C@H]1/C=C/O[C@@]2(C)Oc3c(C)c(O)c4c(O)c(c5c(nc6cc(C)ccn65)c4c3C2=O)NC(=O)/C(C)=C\C=C\[C@H](C)[C@H](O)[C@@H](C)C(O)[C@@H](C)[C@H](OC(C)=O)[C@@H]1C (stereo not given in full),110% (inactive)
17,C/C1=C\CC(C)(C)/C=C/CC2(C)OC2CC1 (stereo not given),107% (inactive)
18,C=C1C(C2(C)C=CC(=O)C(C)(C)C2CC(=O)OC)CC[C@@]2(C)[C@H](c3ccoc3)OC(=O)C3OC132 (stereo not given in full),105% (inactive)
19,CC1=CC(=O)C2C(C)(C)CCC[C@]2(C)[C@@]1(O)CCc1ccoc1 (stereo not given in full),105% (inactive)
20,CC1(C)CC[C@]2(C(=O)O)CC[C@]3(C)C(=CCC4[C@@]5(C)CC[C@H](O)C(C)(C)C5[C@H](O)C[C@]43C)C2C1 (stereo not given in full),76.1% (inactive)

row,Compound,activity remaining
1,C=CCCCCCCCCCCCC(O)CC(O)CO (stereo not given),76.1% (inactive)
2,CCCCOc1ccc(CC(=O)NO)cc1,80.8% (inactive)
3,COC1C(O)C(O[C@H]2CC[C@]3(C=O)C4C(CC[C@]3(O)C2)[C@@]2(O)CC[C@H](C3=CC(=O)OC3)[C@@]2(C)C[C@H]4OC(C)=O)OC(C)C1OC(C)=O (stereo not given in full),122% (inactive)
4,C[C@@H]1O[C@@H](O[C@H]2[C@@H](Oc3cc(O)c4c(c3)O[C@H](c3ccc(O)cc3)CC4=O)O[C@H](CO)[C@@H](O)[C@@H]2O)[C@H](O)[C@H](O)[C@H]1O,117% (inactive)
5,CCCCC1=NC2(CCCC2)C(=O)N1Cc1ccc(-c2ccccc2-c2nn[nH]n2)cc1,121% (inactive)
6,CCOC(=O)C(C)(N)Cc1ccc(O)c(O)c1 (stereo not given),105% (inactive)
7,Cc1cc(O)c2c(c1)C(=O)c1cccc(O)c1C2=O,107% (inactive)
8,CC(=O)OC[C@@]1(O)C[C@@]23CCC4c5ccoc5CC[C@]4(C)C2CC[C@@H]1C3 (stereo not given in full),119% (inactive)
9,CC1(C)O[C@@H]2CC3C4CCC5=CC(=O)C=C[C@]5(C)[C@@]4(F)[C@@H](O)C[C@]3(C)[C@]2(C(=O)CO)O1 (stereo not given in full),116% (inactive)
10,CC1(C)S[C@@H]2[C@H](NC(=O)[C@@H](N)c3ccc(O)cc3)C(=O)N2[C@H]1C(=O)O,99.8% (inactive)
11,Nc1ccc(S(=O)(=O)Nc2nccs2)cc1,101% (inactive)
12,CO/N=C(\C(=O)NC1C(=O)N2C(C(=O)OCOC(=O)C(C)(C)C)=C(/C=C\c3scnc3C)CSC12)c1csc(N)n1 (stereo not given),120% (inactive)
13,COc1cccc2c1CCC1=CC(=O)CC[C@@]12C,111% (inactive)
14,CC(=O)O[C@@H]1C[C@@]2(C)C(CC[C@@H]2C(C)=O)C2CCC3=CC(=O)CC[C@]3(C)C21 (stereo not given in full),88.2% (inactive)
15,CCN(CCO)CCCC(C)Nc1ccnc2cc(Cl)ccc12 (stereo not given),109% (inactive)
16,CC(=O)Nc1cccc(O)c1,120% (inactive)
17,C=C1c2cccc(O)c2C(O)=C2C(=O)[C@]3(O)C(O)=C(C(N)=O)C(=O)[C@@H](N(C)C)[C@@H]3[C@@H](O)[C@H]12,111% (inactive)
18,CCCCOc1ccc(OCCCN2CCOCC2)cc1,104% (inactive)
19,CC(C(=O)O)c1ccc(-c2ccccc2)c(F)c1 (stereo not given),104% (inactive)
20,O=C(O)CCCc1ccccc1,111% (inactive)
